A selection: hits, their analogues and other compounds. The true share with any hit is near 3.4%.
HSF1 inhib – HSF1 inhibition; NIH3T3-HGL HSE-luciferase, MG132-induced, luminescence 8 h; stronger effect = lower value; activity change, negative = inhibition, % at 7.5 µM (by protocol); hit rate 0.77% among 300,000;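 active means more than half of replicate wells show activity change below -50%, luminescence cut by over half; inconclusive means some wells, but at most half, below -50%; inactive means no replicate well below -50%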;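 further: luciferase reports HSF-1 transcriptional activity via heat shock element; 0% = median of DMSO wells and -100% = zero luminescence signal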
esBAF inh – SWI/SNF esBAF complex inhibition. mouse ES cells, Bmi1-luciferase knock-in reporter, 24 h; 100% = twice the neutral-well signal. reporter increase, % at 12.5 µM. hit rate 2% among 350,000. AID 602393; in the data active means activation above about 40%; inconclusive means no clear call, values can overlap the other calls;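 further: 0% = median of the plate's neutral control wells and 100% = double that signal; a rise in the Bmi1 reporter signal indicates esBAF inhibition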
Vif inh – blocks HIV Vif function; hit rate 0.35% among 340,000; HEK293T cells, Vif self-association by quenched fluorescence, imaging, 24 h; inhibition, % at 7.49 µM; AID 602346; in the data active means inhibition above about 50%, passing the limit was not always enough; inconclusive means no clear call, values can overlap the other calls; inactive means below about 31%
HSF-1 act – increases HSF-1 driven luciferase reporter signal. NIH3T3-HGL HSF-1 luciferase reporter, MG132, 8 h; 100% = twice DMSO control signal. activation, % at 9 µM. hit rate 1.7% among 300,000;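 active means mean replicate activation of at least 50% with a set share of replicates each reaching 50%; inconclusive means only one of those two conditions met; inactive means mean below 50% and too few replicates reaching it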;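 further: 0% = median of the neutral control wells and 100% = twice that signal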
* = called active by the depositor; ? = inconclusive; / = no result given.

SMILES	HSF1 inhib	esBAF inh	Vif inh	HSF-1 act
c1csc(-c2cnc3ccccc3n2)c1	11	/	1	53*
O=C(CN1CCOCC1)NCC[C@@H]1CC[C@@H](NC(=O)Nc2ccc(C(F)(F)F)cc2)[C@H](CO)O1	/	2	/	/
COc1cccc(C(=O)O/N=C(\N)c2ccccn2)c1	-87*	-59	0	-89
Cc1ccc(N(CC(=O)NCCSCc2ccco2)S(=O)(=O)c2ccc(F)cc2)cc1	11	/	-4	8
CC(=O)Nc1ccc(NC(=O)c2cc(=O)c3ccccc3o2)cc1	-7	-1	-4	-5
Cc1c(/C=N/Nc2ccc(C(=O)O)cc2)c2ccccc2n1C	-65*	67*	-2	-65
Cc1cc(C)n2c(Br)c(CSc3nc4ccccc4s3)nc2n1	3	48*	-14	-13
O=C(C[C@@H]1CC[C@@H]2NC[C@@H](O)COC[C@H]2O1)NCCN1CCCC1	/	-19	/	/
O=C(c1ccc2c(c1)OCO2)N1CCc2ccccc2C1	6	45*	1	-1
CCCN1CCC(=O)N([C@H](CSc2ccc(Br)cc2)c2ccccc2)CC1	4	51*	-3	25
O=C1CCC2S/C(=C/Nc3ccc(C(F)(F)F)cc3)C(=O)N12 (stereo unspecified)	-65*	-85	3	-72
CCN1C(=O)c2cccc3c(S(=O)(=O)Nc4ccccc4OC)ccc1c23	27	/	3	59*
O=C(CCc1nnc(Cc2ccc(-c3ccccc3)cc2)o1)N1CCCC1	40	/	-11	70*
O=C(Cc1ccncc1)NCC[C@H]1CC[C@H](NC(=O)Nc2ccc(Cl)cc2)[C@H](CO)O1	/	-2	/	/
COc1cccc(Nc2nc3ccc(OC)cc3s2)c1	26	/	-17	46
COc1cc(CC(=O)N(c2ccccc2)c2nc(C)cs2)cc(OC)c1OC	23	/	-1	62*
N=C1C(c2nc3ccccc3s2)=C(O)CN1C1CCCCC1	26	/	15	54*
C[C@@H](O)C#Cc1cnc2c(c1)C(=O)N([C@@H](C)CO)C[C@H](C)[C@@H](CN(C)CC1CCCC1)O2	/	-3	/	/
Cc1ccc(SCCCCN2CCOCC2)cc1	113	4	1	141*
CCOC(=O)c1sc(Nc2ccccc2)nc1C	20	78*	2	35
Cc1ccc2nc(-c3ccc(SCC(=O)Nc4ccc5c(c4)OCCO5)nc3)[nH]c2c1	36	/	-1	55*
Cn1c(CNc2ccc(Cl)cc2)nnc1SCC#N	4	/	6	15
CCOc1ccc2nc(NC(=O)C3CCN(C(=O)c4ccco4)CC3)sc2c1	12	65*	2	13
C[C@H](CO)N1C[C@H](C)[C@H](CN(C)C(=O)CCC(F)(F)F)OCCCC[C@H](C)Oc2ccc(NS(=O)(=O)c3cn(C)cn3)cc2C1=O	/	-1	/	/
CC(C)c1ccc2[nH]c3c(c2c1)[C@@H]1CCN2C(=O)CCC[C@H](C3)[C@H]12	13	81*	-12	9
SMILES	HSF1 inhib	esBAF inh	Vif inh	HSF-1 act
O=C(Nc1ccc(CSc2ccccc2)cc1)c1ccco1	35	52*	-5	25
COc1ccc(-c2cn(-c3ccc(C)c(C)c3)c(=S)[nH]2)cc1OC	23	8	-5	38
Nc1c(Cl)cnn(-c2ccccc2)c1=O	-1	/	4	2
N/C(=N\OC(=O)c1ccc2ccccc2c1)c1ccncc1	14	/	3	40
COCC(=O)NC[C@H]1N[C@H](CO)[C@H]1c1ccc(C2=CCCCC2)cc1	/	-1	/	/
COc1ccc(/C=C/C(=O)c2ccccc2)cc1COc1ccc(F)cc1	4	/	5	3
O=C(NC(Cc1nn[nH]n1)C(=O)OCc1ccccc1)OCc1ccccc1 (stereo unspecified)	/	-3	/	/
CCc1cc(/C(Cc2ccccn2)=N\O)c(O)cc1O	6	19	-6	32
Cc1cccc(NC(=O)c2ccc([N+](=O)[O-])s2)c1C	17	/	5	56*
CCCN1[C@@H]2c3ccc(-c4ccccc4OC)c(=O)n3C[C@@H]2[C@@H](CO)[C@@H]1C(=O)N(C)C	/	3	/	/
COC(=O)c1ccc(NC(=O)C2C3C=CC(O3)C2C(=O)O)cc1 (stereo unspecified)	-27	57*	8	-49
C[C@H]1CN([C@@H](C)CO)C(=O)c2cc(NS(C)(=O)=O)ccc2O[C@@H]1CN(C)S(=O)(=O)c1cn(C)cn1	/	-5	/	/
Cc1cc(C(=O)O)ccc1-n1c(C)cc(/C=C(/C#N)C(=O)Nc2ccccc2)c1C	0	/	-4	5

Screening data: PubChem, Broad Institute
